PLAP activator – human PLAP activation. P05187. purified PLAP enzyme, luminescent substrate read-out; hits give high values. activation fold at 20 µM. actives 1.2% (n = 96,000); in the data active means activation fold above about 2
Target sequence (P05187 whole entry, looked up): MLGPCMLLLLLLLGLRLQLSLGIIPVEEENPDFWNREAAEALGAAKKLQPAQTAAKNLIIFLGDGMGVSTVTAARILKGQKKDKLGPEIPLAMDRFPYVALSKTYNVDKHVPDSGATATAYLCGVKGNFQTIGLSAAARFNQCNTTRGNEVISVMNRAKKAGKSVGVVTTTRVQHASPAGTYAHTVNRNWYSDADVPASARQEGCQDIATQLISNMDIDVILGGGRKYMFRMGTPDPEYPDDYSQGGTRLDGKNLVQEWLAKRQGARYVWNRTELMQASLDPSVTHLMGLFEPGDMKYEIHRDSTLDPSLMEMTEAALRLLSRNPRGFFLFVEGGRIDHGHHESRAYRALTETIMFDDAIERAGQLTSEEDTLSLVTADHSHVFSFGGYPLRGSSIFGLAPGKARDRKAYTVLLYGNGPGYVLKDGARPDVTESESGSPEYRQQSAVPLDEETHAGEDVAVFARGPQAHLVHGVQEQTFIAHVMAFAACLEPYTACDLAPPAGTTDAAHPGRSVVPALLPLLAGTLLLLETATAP
PostGolgi yeast – growth inhibition of a yeast mutant, post-Golgi transport screen; post-Golgi transport phenotypic cell assay; AID 739; inhibition, % at 10 µM; actives 0.9% (n = 98,000);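 further: yeast cells grown in 1536-well plates; yeast grown about 18 h at 30C before absorbance read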
hDAT+cocaine – human DAT dopamine uptake with cocaine, either direction. Q01959. LLC-PK1 hDAT cells, [14C]-dopamine uptake with cocaine IC80; actives deviate in either direction. B-score at 10 µM. actives 1.3% (n = 110,000). AID 449768;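 active means Z score or B-score, a plate-position-corrected score, falls beyond the plate's 99.7% confidence bounds, in either direction; inactive means both scores lie inside the 99.7% bounds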;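 further: scored against the spread of the other compound wells on the same plate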
PostGolgi ctrl – inhibits growth of the yeast control strain | inhibition, % at 10 µM | actives 5% (n = 98,000) | AID 738 | efflux-deficient yeast background strain, growth absorbance A615, 16 h
Cav32 inh – inhibitors of human Cav3.2 T-type calcium channel; actives 4% (n = 100,000); AID 449739; Cav3.2-expressing cells, Fluo-4 calcium fluorescence FDSS; hits give low values; B-score at 10 µM; O95180;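 active means single-dose well whose peak fluorescence ratio is a statistical outlier from its plate by either plate-standardised score or position-corrected B-score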
Active calls of the source: *; · = no result shown. Hits are enriched below; roughly 9.6% of the tested compounds scored in any of these assays. Unless noted, no stated cut-off is given here; in the data, active means inhibition above about 30%; inactive means the rest.

SMILES	PLAP activator	PostGolgi yeast	hDAT+cocaine	PostGolgi ctrl	Cav32 inh
COc1ccc(OC)c(NC(=O)CSc2nnnn2-c2ccc3c(c2)OCO3)c1	1	8.3	-3.51*	6.7	0.339
Cc1ccccc1NC(=O)C1(NC(=O)c2cccc(N3C(=O)CSC3c3ccccc3)c2)CCCCC1 (stereo not given)	1.6	6.7	-0.808	2.1	-10.1*
CC(C)c1ccc(C2NC(C(=O)O)CS2)cc1 (stereo not given)	2*	20.9	-1.36	4.3	-0.0311
CCOC(=O)c1c(C)[nH]c(C(=O)COC(=O)CSCC(=O)N(CC)CC)c1C	1.2	-1.8	-0.307	-6.8	0.302
Cc1cccc(N2CCN(C(=O)NCc3ccc(Cl)cc3)CC2)c1	·	·	-0.0495	·	-9.61*
COC(=O)c1ccc(C(c2c(N)n(CC(C)C)c(=O)[nH]c2=O)N2CCN(c3ccccc3)CC2)cc1 (stereo not given)	1.8	-16.6	0.887	35.0*	-5.94*
CCn1ncc(/C=N/NS(=O)(=O)c2ccc(Cl)cc2)c1C	1	-2.2	0.672	-3.0	0.377
CCN(CC)S(=O)(=O)c1cccc(-c2nnc(SCc3nc4ccccc4s3)o2)c1	1.8	-7.4	0.201	21.4	-1.35
CC1CCN(C(=O)Nc2cccc(NC(=O)N3CCC(C)CC3)c2)CC1	0.9	-1.5	-0.13	30.5*	0.152
COC(=O)c1ccc(Cn2cc(Cl)cn2)cc1	0.9	-5.2	-0.179	2.4	-0.143
CCN(CC)S(=O)(=O)c1cccc(-c2nnc(SCCCC(=O)c3ccc(F)cc3)o2)c1	1.6	1.5	1.56	8.2	-4.73*
Cc1ccccc1NC(C)C(=O)N/N=C/c1ccccc1OCc1cccc(Br)c1 (stereo not given)	1.2	-2.6	-0.371	8.1	-6.38*
CCCn1c(SCC(=O)N2CCCc3ccccc32)nnc1-c1ccccn1	1.2	2.1	0.21	-1.4	0.0367
Cc1cc(NC(=O)c2ccc(N(C)S(=O)(=O)c3ccccc3)cc2)no1	1	-4.1	-0.417	-2.2	-0.72
CC(C)CN(C#N)c1nc(N2CCOCC2)nc(N2CCOCC2)n1	1.1	0.9	-0.0358	9.2	0.789
CCOc1ccccc1CNn1nnnc1N	·	·	-1.34	·	0.54
Cc1ccc2cc(CCNC(=O)c3ccc(Br)o3)c(=O)[nH]c2c1	1	21.4	·	101.2*	·
CC(=O)NCc1ccc(C(=O)CSc2nnc(-c3ccncc3)n2Cc2ccccc2)o1	·	0.5	0.292	11.9	0.646
O=C(CN(C(=O)CSc1nc2ccccc2o1)c1cccc(F)c1)NC1CCCCC1	1	1.8	-0.338	7.0	-5.63*
CCc1nc(SCc2cc(Cl)ccc2OC)n[nH]1	2.2*	-1.2	-1.31	29.4	-0.371
CCN(CC)S(=O)(=O)c1ccc2oc(C(=O)NCCCN3CCOCC3)c(C)c2c1	2*	5.0	-0.183	7.2	0.913
COC(=O)CNc1c(-c2ccccn2)nc2ccc(Br)cn12	1.1	-4.0	-7.16*	9.6	-0.284
CCOC(=O)c1c(C)c(C(=O)Nc2ccccc2)c(C)n1CC	0.9	7.8	·	3.0	·
COc1cnn(-c2ccccc2)c(=O)c1SCc1ccc(Cl)c(Cl)c1	0.8	1.6	1.7	60.3*	-4.49
CCC1(C)Cc2ccccc2-c2nc3n(c(=O)c21)CCCCC3 (stereo not given)	1	-2.4	-0.0153	27.4	-2.98
SMILES	PLAP activator	PostGolgi yeast	hDAT+cocaine	PostGolgi ctrl	Cav32 inh
Cc1ccc(S(=O)(=O)NCC(=O)OC(C(=O)c2ccccc2)c2ccccc2)cc1 (stereo not given)	1.1	-1.3	-0.377	7.9	-3.54*
COc1cc(NS(=O)(=O)c2cccc3nsnc23)c(C(=O)O)cc1OC	1.4	3.5	-0.222	19.6	-0.195
COc1ccc(OC)c(C(=O)N2CCC(C(=O)c3ccc(F)cc3)CC2)c1	·	·	0.0616	·	1.02
CC(C)OCC(O)CSc1ccccn1 (stereo not given)	0.9	7.5	-0.921	12.4	0.594
NC1C2CN(c3nc4c(cc3F)c(=O)c(C(=O)O)cn4-c3ccc(F)cc3F)CC12 (stereo not given)	0.7	-1.6	-0.08	1.4	-0.73
CC(NC(=O)c1ccc(CS(=O)(=O)c2cccc(C(F)(F)F)c2)o1)c1ccc2c(c1)OCCO2 (stereo not given)	1.3	37.1*	0.0606	14.2	-2.11
CC(=O)OC1CSc2nc3ccccc3n2C1 (stereo not given)	·	0.6	0.89	5.3	1.32
COc1ccc(Cc2c(O)nc(SCC(=O)N3CCCCCC3)[nH]c2=O)cc1	·	·	0.135	·	1.08
CCOC(=O)/C(N)=C/c1ncc(C(F)(F)F)cc1Cl	1	2.8	-0.668	-8.7	-0.0031
CCCCc1nc2ccccc2c(=O)n1NC(=O)c1c(O)c2c(n(CC(C)C)c1=O)CCCC2	1.6	-3.8	1.55	8.7	-9.9*
CCN(CC)c1ccc(NC(=O)C2CCCN(S(=O)(=O)c3cnc[nH]3)C2)c(C)c1 (stereo not given)	1.6	-8.0	1.27	15.4	0.53
Cc1cccc(-n2ncc3c(N4CCOCC4)ncnc32)c1	·	·	-0.419	·	0.00214
COc1cc(CNC2CCCC2)cc(OC)c1OC	1.1	20.6	-0.827	-6.5	0.122
CCCN(CCC)S(=O)(=O)c1ccc(NS(=O)(=O)c2ccc(F)cc2)cc1	1.3	1.1	-0.874	0.0	-3.9*
COCCNC(=O)C1CCC(Cn2c(=S)[nH]c3ccccc3c2=O)CC1 (stereo not given)	0.9	1.3	-7.61*	-1.1	0.848
C=C(C)c1cccc(C(C)(C)NC(=O)NCCCn2ccnc2)c1	1.3	2.4	-0.711	4.9	-1.9
O=C(Nc1ccccc1)N(CCc1nc2ccccc2[nH]1)C1CCCC1	1	-2.2	-0.198	-3.3	-2.56
CCC1=NN(C(=O)CCc2ccccc2)C(O)(C(F)(F)F)C1 (stereo not given)	0.9	9.9	-0.827	1.6	-3.37
CC1CCc2sc3nc(NCc4ccco4)n4ncnc4c3c2C1 (stereo not given)	1.4	-12.5	0.514	62.6*	0.00951
Cc1[nH]c2ccccc2c1C1(O)C(=O)N(Cc2ccc3c(c2)OCO3)c2ccccc21 (stereo not given)	1.3	5.0	·	31.0*	·
Cc1c(C(=O)N2CCCC2)oc2c1-c1[nH]ncc1CC2	·	·	0.971	·	0.369
CCc1c(C)c(C#N)c2nc3ccccc3n2c1NCCN(C)C	1.5	-4.6	0.66	42.0*	2.38
CN(CCc1ccccn1)c1ncnc2[nH]ncc12	2.1*	8.9	-1.42	2.1	0.0868
Cc1nn(-c2cc(N3CCCC3)ccc2[N+](=O)[O-])c(=O)c2ccccc12	0.9	-5.0	0.101	-1.6	0.607
CC(O)(CC(=O)O)CC(=O)O	·	·	-1.42	·	-0.00207
COc1cccc2cc(C(=O)n3ccc(C)n3)c(=O)oc12	0.9	1.6	-0.306	3.0	-0.622
CCc1nc2ccccc2c(=O)n1NC(=O)c1c(O)c2cccc3c2n(c1=O)CCC3	1.4	2.9	0.132	16.0	-6.14*

Screening results from PubChem BioAssay.
